Reference: PubChem BioAssay AID1645870 (National Center for Advancing Translational Sciences (NCATS), 2021)
Where “and” joins values, the source holds several entries; their conditions need not be identical. Equal entries are not always repeated. Among all 59,000 compounds or so, about 1,500 (2.5%) were called active. Entries that show only a call come without a potency. Another 10% or so got no clear call; they are omitted. Calls follow the shape of the dose curve; as a rule, active = well fitted inhibition curve with a large enough effect; inconclusive = small, poorly fitted or top-dose-only effect; inactive = flat fitted curve, though single readings scatter. Only a selection was taken, and actives are over-represented in it overall. A structure can be active in one record and inactive in another.

The molecules below were run against N-terminal Xaa-Pro-Lys N-methyltransferase 1 (Homo sapiens) (UniProt Q9BV86) (assay: Primary qHTS for Inhibitors of N-terminal methyltransferase 1 (NTMT1): MTaseGlo Assay). Conditions: NTMT1 MTase-Glo SAH luminescence, purified enzyme; series mostly up to 114 µM.
Excerpt: Assay Submitter (PI): Rong Huang Ph.D.
Purdue University, West Lafayette, IN 47907
The N-terminal methytransferase 1 is the first methyltransferase that methylates protein alpha-N-amines and plays an important role in regulating cell mitosis, chromatin interactions and DNA repair. It is observed to be over-expressed in various cancer patient tissues like malignant melanoma and colorectal cancer tissues. Knockdown of NTMT1 in cancer cells causes cell mitotic defects and enhances sensitivity to DNA damaging chemotherapeutics. […] These critical cellular processes in which NTMT1 is implicated, coupled with emerging links to cellular dysfunction, strengthen the inference that NTMT1 is a compelling novel anticancer target. Progress have been made in understanding the molecular properties of NTMT1 and the biological consequences of protein alpha-N-terminal methylation, but there are no specific small molecule probes available for NTMT1 to fully characterize its MTase activity. To address this unmet need, a panel of assay is created and established to enable quantitative high-throughput screening (qHTS) for novel, potent, and selective small molecule NTMT1 inhibitors. Two orthogonal qHTS that use different reagents (ThioGlo vs. MTaseGlo) are developed for primary robotic screening against the NCATS chemical library of more than 400,000 small molecules. Identified inhibitors are reacquired, validated, and further characterized.
MTaseGlo Assay is a luminescence screen that measure the activity of methyltransferases based on the reaction product S-adenosyl homocysteine (SAH). The substrate SAM is converted to SAH upon enzyme activation. MTase-Glo reagent and detection solution convert SAH to ATP and measure the light from the luciferase reaction.
Materials: NTMT1 enzyme, substrate SPKRIA, control peptide RCC1-6 is provided by the Huang laboratory.
SEQUENCE No. (e.g., 1, 2, 3, etc.); […] (e.g., Cells, Incubation, Reagent, etc.); VALUE; DESCRIPTION
1; Enzyme; 3 uL; Dispense enzyme mixture (final concentrations of 125 nM NTMT1 and 100 uM SAM) into Greiner 1536-well white / solid bottom assay plate (Greiner Bio One, Monroe, NC).
2; Compounds; 23 nL; Compounds and controls were transferred via a Kalypsys Pin Tool (Wako USA) equipped with a 1536-slotted pin array (Wako Automation, Richmond, VA)
3; Incubation; 15 min; Incubate at room temperature
4; Substrate; 1 uL; Dispense 1 uL of substrate at final concentration of 1 uM. Buffer solution was dispensed in control wells. The assay plate was covered with metal lids.
5; Incubation; 30 min; Incubate at room temperature, protected from lights.
6; Reagent; 1 uL; Dispensed 5x MTase-Glo detection reagent (R) into the assay plate. The plate was covered with metal lids.
7; Incubation; 30 min; Incubate the assay plates at room temperature in the dark to allow for SAH to be converted to ADP.
8; Reagent; 5 uL; Dispense 5 uL of 1x MTase-Glo Detection Solution (R) to allow for ADP to be converted to ATP which was then detected with a luciferase reaction.
9; Centrifuge; 15 sec; Centrifuge the assay plate for 15 seconds at 1000 RPM.
10; Incubation; 30 min; Assay plates were incubation at room temperature in the dark.
11; Detection; Luminescence; Plates were read on ViewLux detector (PerkinElmer). Data were normalized to no-enzyme (0% activity) and no-inhibitor (DMSO; 100%) controls, and the resulting percent inhibition data were fitted to a 4-parameter Hill equation using GraphPad Prism.
Also: nearly all actives have a fitted effect of over 65% in size.
Potency is read from the fitted curve at half-maximal effect.

N-terminal Xaa-Pro-Lys N-methyltransferase 1 (Homo sapiens), sequence (Q9BV86 whole entry, looked up): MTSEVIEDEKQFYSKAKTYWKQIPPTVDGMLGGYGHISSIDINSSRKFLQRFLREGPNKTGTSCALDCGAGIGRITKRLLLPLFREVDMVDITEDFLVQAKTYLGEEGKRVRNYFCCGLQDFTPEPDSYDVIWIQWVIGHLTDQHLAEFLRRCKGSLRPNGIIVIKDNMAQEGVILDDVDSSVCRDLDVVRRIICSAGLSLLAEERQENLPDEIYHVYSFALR

SMILES | Potency
Cc1cc(-c2nnc3n2CCCCC3)c(C)n1-c1ccc(C(F)(F)F)cc1 | inactive
Oc1c(Cl)cc(Cl)c(Cl)c1Cc1c(O)c(Cl)cc(Cl)c1Cl | 31.6 µM (active)
CN(C)C/C=C/C(=O)Nc1ccc(C(=O)N2CCC[C@@H](Nc3ncc(Cl)c(-c4c[nH]c5ccccc45)n3)C2)cc1 | inactive
CCC(C(=O)Nc1cccc(Cl)c1C)n1nc(-c2ccc(C)cc2)ccc1=O (centres undefined) | 79.4 µM (active)
CCN(CCCNC(=O)c1cc2c(=O)n(CC)c3ccccc3c2s1)Cc1ccccc1 | 79.4 µM (active)
COC(=O)c1ccc(NC(=O)c2cc(-c3ccc(C)c(C)c3)nc3ccccc23)cc1 | inactive
Cc1ccc(-n2ncc3c(NCCCn4ccnc4)ncnc32)cc1Cl | 44.7 µM (active)
Cc1cc(Nc2cccc(C(F)(F)F)c2)nc2ccc(NC(=O)c3ccc(=O)[nH]c3)cc12 | inactive
Cc1ccccc1-c1ccc(NC(=O)c2cccs2)cn1 | inactive
COc1ccc(C2Nc3ccccc3C(=O)N2Cc2ccccc2)cc1COc1ccc(C(N)=O)cc1 (centres undefined) | inactive
Cc1ccc(S(=O)(=O)NC(N)=NCCC[C@@H](NC(=O)CNC(=O)c2ccccc2)C(=O)Nc2cc(C(F)(F)F)ccc2Cl)cc1 | inactive
O=C(Nc1nnc(-c2ccncc2)s1)Nc1cc(C(F)(F)F)ccc1F | inactive
Cc1cc(C)n2ncc(C(=O)N3CCCC3)c2n1 | inactive
CC(C)(C)C1CCc2c(sc(NC(=O)c3ccccc3F)c2C(=O)N2CCCCC2)C1 (centres undefined) | inactive
N#Cc1ccc(OC2=NS(=O)(=O)c3ccccc32)cc1 | inactive
CC[C@H](Nc1ncnc2nc[nH]c12)c1oc2ccccc2c(=O)c1-c1cccc(F)c1 | inactive
O=C(Nc1ccc(S(=O)(=O)Nc2nccs2)cc1)C1CC(OCc2ccccc2)C1 (centres undefined) | inactive
CCCN1CCN(CCCNC(=O)c2ccc3nc(Cc4ccccc4)oc3c2)CC1 | inactive
Cc1cccc(N2CCN(c3ccc(C(=O)O)cc3NC(=O)c3ccccc3F)CC2C)c1 (centres undefined) | 70.8 µM (active)
CC(C)c1ccccc1SC1=NS(=O)(=O)c2ccccc21 | inactive
O=C(CSc1ncc(CO)n1Cc1ccc(Cl)cc1)NCc1ccc(F)cc1 | inactive
CN1C(=O)[C@@H](NC(=O)c2n[nH]c(Cc3ccccc3)n2)COc2ccccc21 | inactive
Cc1ccc(Cn2ncc3c4sc(C)cc4n(C)c3c2=O)c(C)c1 | inactive
O=C(C[C@H]1CC[C@@H](C(=O)Nc2ccc(S(=O)(=O)Nc3nccs3)cc2)C1)c1ccccc1 | inactive

SMILES | Potency
O=C(Cc1ccccc1)Nc1sc2c(c1C(=O)Nc1ccc(Br)cc1)CCC2 | inactive
CN1CC[C@H](c2c(O)cc(O)c3c(=O)cc(-c4ccccc4Cl)oc23)[C@H](O)C1 | 31.6 µM (active)
Cc1ccc(S(=O)(=O)Nc2ccccc2C(=O)Nc2ncc(-c3ccccc3)s2)cc1 | inactive
O=C(Nc1ccc([S+](=O)([O-])Nc2nccs2)cc1)c1ccn[nH]1 | inactive
Cc1cc(C2N=C(Nc3nc4ccccc4o3)NC3=C2C(=O)CCC3)n[nH]1 (centres undefined) | inactive
N#Cc1ccccc1CNc1nc2ncc(Br)cc2[nH]1 | inactive
COc1cc(Nc2nc(-c3ccc(OC)c(OC)c3)nc3ccccc23)cc(OC)c1 | inactive
CCOc1ccc(NC(=O)c2c(NC(=O)Cc3ccccc3)sc3c2CCCCC3)cc1 | 44.7 µM (active)
COc1ccc(Cn2ccn(Cc3cccc(OC)c3)c(=O)c2=O)cc1 | inactive
COc1ccc(C(=O)N(Cc2ccccc2)Cc2ccc(OC)c(COc3ccc(NC(C)=O)cc3)c2)c(O)c1 | inactive
COc1ccc(C2Nc3ccccc3C(=O)N2Cc2cccs2)cc1COc1c(C)cccc1C (centres undefined) | inactive
Cc1cc(C)cc(OC(C)C(=O)Nc2nc3c(s2)CCCC3)c1 (centres undefined) | inactive
COc1ccc(C[C@H](C(=O)O)N2C(=O)c3ccc(C(=O)O)cc3C2=O)cc1 | inactive
O=C(Nc1cc(Cc2ccccc2)ccn1)c1ccc(-c2cccc([N+](=O)[O-])c2)o1 | inactive
C=CCNc1oc(-c2cccnc2)nc1C#N | inactive
CCCn1c(-c2ccc(F)cc2)nc2c(NCC3CCCN3CC)nc(C)nc21 (centres undefined) | inactive
COc1cccc(C(=O)Nc2ccc3oc(-c4ccc5ccccc5c4)nc3c2)c1 | inactive
O=C(Nc1ncc(Cc2ccc(C(F)(F)F)cc2)s1)c1ccc(-c2ccc([N+](=O)[O-])cc2)o1 | inactive
C=CC(=O)Nc1ccc2ncnc(Nc3ccc(OCc4cccc(F)c4)c(Cl)c3)c2c1 | inactive
COc1ccc(C2Nc3ccccc3C(=O)N2Cc2ccco2)cc1COc1cccc(NC(C)=O)c1 (centres undefined) | inactive
OCc1cnc(SCc2ccc(F)cc2)n1Cc1ccc(F)cc1 | 89.1 µM (active)
C=C1C[C@@H]2CC[C@@]34C[C@H]5O[C@H]6[C@@H](O3)[C@H]3O[C@H](CC[C@@H]3O[C@H]6[C@H]5O4)CC(=O)C[C@@H]3[C@@H](OC)[C@@H](C[C@H](O)CN)O[C@H]3C[C@H]3O[C@@H](CC[C@@H]1O2)C[C@@H](C)C3=C | inactive
Cc1cccc(C2N=C(Nc3nc4ccccc4o3)NC3=C2C(=O)CCC3)c1 (centres undefined) | inactive
[O-][n+]1onc(-c2ccccc2)c1CO | inactive

SMILES | Potency
Fc1ccc(Cl)cc1-c1nc(Nc2ccncc2)c2nccnc2n1 | inactive and 39.8 µM (active)
Fc1cc(Nc2nc(-c3ccncc3)nc3ccccc23)ccc1-c1ccc(F)c(F)c1F | inactive
NNc1nnc(NN)c2ccccc12 | 22.4 µM (active)
CCNC(=O)C#Cc1ccc2c(C(=Nc3ccc(CN(C)C)cc3)c3ccccc3)c(O)[nH]c2c1 | 31.6 µM (active)
COc1cc(NC(=O)c2cc3ccc4cccnc4c3[nH]2)cc(OC)c1OC | inactive
CC(C)(O)c1ccccc1CC[C@H](SCC1(CC(=O)O)CC1)c1cccc(/C=C/c2ccc3ccc(Cl)cc3n2)c1 | inactive
N#Cc1ccc(N[S+](=O)([O-])c2ccc(Nc3nc(-c4ccccc4)cs3)cc2)cc1 | inactive
Cc1nn2c(=O)cc(COC(=O)c3cccc(NC(=O)COc4ccccc4Cl)c3)nc2s1 | inactive
CCN(CC)CCNC(=O)c1c(C)[nH]c(C=C2C(=O)Nc3ccc(F)cc32)c1C | 44.1 µM (active)
Cc1cccc(C(=O)Nc2ccc(S(=O)(=O)N3CCCCC3c3cccnc3)cc2)c1 (centres undefined) | inactive
CCOC(=O)C1CCN(C(=O)C(C)(C)NC(=O)Nc2ccc(F)c(F)c2)CC1 | inactive
O=[S+]([O-])(c1ccc(OC(F)(F)F)cc1)N1CCN([S+](=O)([O-])c2ccc3c(c2)OCCO3)CC1 | inactive
Cc1cc(N[S+](=O)([O-])c2ccc(NC(=O)Cc3ccc(F)c(C(F)(F)F)c3)cc2)no1 | inactive
COc1ccc(CC(=O)Nc2ccc(-c3nc4ccccc4s3)c(C)c2)cc1 | inactive
CN(CC(F)(F)F)c1nc(NCc2ccc(-c3cccnc3)cc2)c2ccccc2n1 | inactive
O=C(Nc1ccccn1)c1sc2ccc([N+](=O)[O-])cc2c1Cl | inactive
Cc1c(Cl)cccc1NC(=O)N1CCN(C(=O)c2nsc3ccccc23)CC1 | inactive
COc1cc2ncnc(Nc3cccc(Cl)c3F)c2cc1OC(=O)N1CCN(C)C[C@H]1C | 35.5 µM (active) and 39.8 µM (active)
COc1cccc(C(=O)Nc2ccc3nc4n(c(=O)c3c2)CCCCC4)c1 | 50.1 µM (active)
Cc1ccccc1NC(=O)c1c(NC(=O)c2ccccc2F)sc2c1CCC(C)C2 (centres undefined) | inactive
NC(=O)C1CCN(c2nc(-c3cccc(F)c3)cs2)CC1 | inactive
O=C(Nc1ccc(S(=O)(=O)N2CCC(c3nc4ccccc4s3)CC2)cc1)c1ccccc1F | inactive
COc1cccc(C(=O)NC2CCN(C#N)CC2)c1 | inactive
FC(F)(F)c1cc(Cl)cc(-c2ccc(CNc3nc(-c4ccccc4C(F)(F)F)nc4ccccc34)cc2)c1 | inactive

SMILES | Potency
O=C(Cc1ccc(Cl)c(Cl)c1)Nc1ccc([S+](=O)([O-])Nc2cccc([N+](=O)[O-])c2)cc1 | inactive
Cc1sc(NC(=O)Cc2ccc3c(c2)OCO3)nc1-c1ccc2c(c1)CCN2 | inactive
Cc1cc(C)n2ncc(C(=O)Nc3ccc4c(c3)OCCO4)c2n1 | inactive
CCCn1c(C)nc2c(NCCCCN(CC)CC)nc(C)nc21 | inactive
CC(=O)Oc1ccccc1C(=O)Nc1ncc([N+](=O)[O-])s1 | 25.1 µM (active)
COc1ccc(-c2cncc(NC(=O)c3cccs3)c2)cc1OC | inactive
N#CN1CCC(NC(=O)c2ccc(F)cc2)CC1 | inactive
Cc1cccc(N2CCN(C(=O)c3cc4c(=O)oc5ccccc5c4s3)CC2C)c1 (centres undefined) | inactive
CS(=O)(=O)c1ccc(C(=O)OCC(=O)N2CCC(c3ccccc3)CC2)cc1[N+](=O)[O-] | inactive
O=C(OCC#CCSc1nnc(-c2ccco2)o1)c1ccc(F)cc1 | inactive
Nc1ccc(C(=O)Nc2ccccc2N)cc1 | inactive
O=C1COc2cc([S+](=O)([O-])Nc3ccc(Cl)c(Cl)c3)c(Cl)cc2N1 | inactive
FC(F)(F)c1cccc(N2CCN(C(=S)Nc3ccncc3)CC2)c1 | inactive
CCOc1cc2[nH]c(=O)n(Cc3ccc(C(=O)NCCN(CC)CC)cc3)c(=O)c2cc1OCC | inactive
CCOc1ccc(CCNC(=O)c2cc3ccccc3n2Cc2ccc(Cl)c(F)c2)cc1OCC | inactive
CN(C)[S+](=O)([O-])c1ccc(-c2ccc(=O)n(CC(=O)NCCc3ccccc3)n2)cc1 | inactive
Fc1ccccc1-c1ccc(Nc2nc(-c3ccncc3)nc3ccccc23)cc1F | inactive
O=C1CCCC2=C1[C@@]1(CCC(c3ccccc3)C1)N=C(Nc1nc3ccccc3o1)N2 (some centres undefined) | inactive
Fc1cc(Nc2nc(-c3ccncc3)nc3ccccc23)ccc1-n1cncn1 | inactive
COc1ccc(C2Nc3cccc(OC)c3C(=O)N2Cc2ccccc2)cc1COc1ccc(NC(C)=O)cc1 (centres undefined) | inactive
O=C(Nc1ccc(Cl)c(Cl)c1)Nc1nnc(C2CCCCC2)s1 | inactive
COc1cccc(C2c3c(ncn(-c4cccc(Br)c4)c3=N)Oc3ccc4ccccc4c32)c1 (centres undefined) | inactive
